# Screens as filed in PubChem.
# In the library only some 8.3% were active in any assay of this set; here they are far more common.
# LASV entry inh: blocks Lassa virus binding to or entry into cells. Potency, µM (doses to about 37.9 µM), for inactives: top-dose activity change, negative = inhibition, most hits filed as inhibitors. AID 540256. hit rate 1.2% among 300,000. Lassa virus pseudotype entry inhibition, cell reporter; calls by dose curve; tested in HEK293 cells; further: potency means the concentration at half of the fitted maximal effect; nearly all actives have a fitted effect of over 50% in size
# HCMV inh: inhibitors of human cytomegalovirus; HFF cells, HCMV-luciferase reporter, 72 h; hits give low values; activity change, negative = inhibition, % at 57.5 µM; hit rate 4.5% among 410,000; AID 1259415; in the data active means activity change below about -60%; inconclusive means no clear call, values can overlap the other calls; inactive means above about -39%
#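 Two-dose cell screen: HFF monolayers treated with compounds and infected with luciferase-expressing HCMV at 1 PFU/cell, 72 h at 37C, then lysed for luciferase measurement.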
# Marburg entry inh: blocks Marburg virus binding to or entry into cells. Potency, µM (doses to about 37.8 µM), for the others: at the top dose activity change, negative = inhibition, usual class: inhibitors. Marburg virus pseudotyped entry inhibition, cell reporter. hit rate 1.8% among 300,000; calls by dose curve; tested in HEK293 cells; further: potency means the concentration at half of the fitted maximal effect
# HCV inh: inhibitors of hepatitis C virus infection | Huh7.5.1 HCVcc-Cre infection, luciferase reporter, 44 h | Potency, µM (series often up to 41.8 µM), for inactives: at the top dose activity change, negative = inhibition, most hits filed as inhibitors | hit rate 3.4% among 340,000 | AID 651820; further: potency means the concentration at half of the fitted maximal effect
#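 1,000 cells/well; 4 h culture; + compound; + HCVcc-Cre (~0.5 moi); 44 h; luciferase substrate, RT 15 min; read 15 sec.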
# Giardia FBPA inh: inhibitors of Giardia lamblia fructose-1,6-bisphosphate aldolase; A8B2U2; purified Giardia FBPA; Potency, µM (series often up to 59.6 µM), for inactives: at the top dose activity, negative = inhibition, hits mostly inhibitors; hit rate 0.71% among 290,000; further: potency means the concentration at half of the fitted maximal effect; nearly all actives have a fitted effect of over 55% in size
# Target sequence (A8B2U2 whole entry, looked up): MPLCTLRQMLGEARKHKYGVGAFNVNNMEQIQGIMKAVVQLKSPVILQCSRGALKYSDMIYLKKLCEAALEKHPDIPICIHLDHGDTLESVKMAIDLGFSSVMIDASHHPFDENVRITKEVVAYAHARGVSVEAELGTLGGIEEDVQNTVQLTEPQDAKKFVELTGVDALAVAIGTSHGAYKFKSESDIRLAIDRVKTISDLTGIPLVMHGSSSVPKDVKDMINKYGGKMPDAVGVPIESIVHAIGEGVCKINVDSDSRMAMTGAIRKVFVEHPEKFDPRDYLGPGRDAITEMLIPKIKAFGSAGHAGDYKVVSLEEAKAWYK
#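 Giardia FBPA (40 nM reagent) was preincubated 10 min at RT with compound (up to 57.5 uM final), then substrate plus GAPDH/TPI/NAD/arsenate coupling system with diaphorase/resazurin was added; resorufin fluorescence (525/598 nm) was read after 20 min.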
# FMDV inh: blocks foot and mouth disease virus; Potency, µM (highest dose often 57.9 µM), for the others: top-dose activity change, negative = inhibition, usual class: inhibitors; AID 1159524; hit rate 1.2% among 410,000; FMDV antiviral cell-based qHTS; calls by dose curve; tested in HEK293T cells; further: read-out not given here; potency means the concentration at half of the fitted maximal effect; nearly all actives have a fitted effect of over 45% in size
# An asterisk follows results filed as active; ? = inconclusive; . = not tested or not shown; [ ] = remark or other dose. Unless noted, the call rests on the fitted dose curve; in most records, active means well fitted curve in the direction sought with a large enough effect; inconclusive means small, poorly fitted or top-dose-only effect, or another doubt; inactive means no such curve, though single readings can be large; an effect the other way counts as inactive or inconclusive. On the % scale 0 is the no-effect control and ±100 the full control effect.
SMILES,LASV entry inh,HCMV inh,Marburg entry inh,HCV inh,Giardia FBPA inh,FMDV inh
Cc1cc(Nc2ccc(C)c(C)c2)n2cnnc2n1,-1%[46.1 µM],34,-2%[46.1 µM],.,.,10%
O=c1cc(-c2ccccc2O)oc2c(O)c(O)ccc12,.,.,.,.,6.3µM*,.
O=[N+]([O-])c1ccc(/C=N/n2c(CO)nc3ccccc32)s1,0%,-69*,?,10µM*,-5%,-28%
COc1cc(C(=O)Nc2cccc(S(=O)(=O)N3CCCC3)c2)cc(OC)c1C,.,-31,.,?,?,?
O=C(O)CCCCCN1C(=O)/C(=C\c2cn(-c3ccccc3)nc2-c2cccs2)SC1=S,.,-39,.,-26%,15%,-21%
Cc1cc(C(=O)Nc2ccccc2-c2nc(CNC(=O)C3(C)CCCCC3)c(C)o2)c(C)o1,.,.,.,.,.,1%
CC(C)Cc1ccc(C(C)/C=C2/CCC(CN3CCCCC3)C2=O)cc1 (stereo not drawn),?,-28,?,?,.,40µM*
Cc1cnc(C)c(-c2ccc3c(c2)CC(CNC(=O)Cc2c(C)[nH]c4ccccc24)O3)n1 (stereo not drawn),.,.,.,.,.,-24%
CC(C)=CCC[C@](C)(O[C@@H]1O[C@H](CO)[C@@H](O)[C@H](O)[C@H]1O)[C@H]1CC[C@]2(C)[C@@H]1[C@H](O)C[C@@H]1[C@@]3(C)CC[C@H](O[C@@H]4O[C@H](CO)[C@@H](O)[C@H](O)[C@H]4O[C@@H]4O[C@H](CO)[C@@H](O)[C@H](O)[C@H]4O)C(C)(C)[C@@H]3[C@@H](O)C[C@]12C,.,.,.,.,6%,.
CC(=Nc1ccccc1)C1=C(O)C(Cc2ccc(O)cc2)NC1=O (stereo not drawn),?,-69*,-24%,21%,.,-14%
O=C(NCc1ccc(F)cc1)C(c1ccccc1)c1ccccc1,.,-11,.,-6%,8%,-7%
CC(C)(C)S(=O)N1C[C@H]2CC(=O)C(CCO)=C2[C@@H]1CCO (stereo partly drawn),.,16,.,.,.,.
O=c1c(-c2ccc(Cl)cc2)nc2cncnc2n1Cc1ccccc1Cl,.,.,.,.,-2%,1%
COC(=O)CCCCCN1C(=O)NC(c2ccccc2)C(C(=O)OCc2ccccc2)=C1C (stereo not drawn),?,-32,-29%,-45%,3%,28µM*
O=C(C[n+]1ccccc1)N/N=C/c1cc(Br)ccc1F,15%,-99*,0%,4%,.,-7%
CCOC(=O)[C@@H]1[C@H]2COc3cc(OC)ccc3[C@H]2N2C(=O)N(c3ccc(C(F)(F)F)cc3)C(=O)[C@]12C,.,-88*,.,?,.,?
COc1ccc(C(C(=O)NCc2ccccc2)N(C(=O)Cn2nnc3ccccc32)c2ccc(OC)cc2)cc1 (stereo not drawn),6%[46.1 µM],-12,12%[46.1 µM],.,.,5%
COc1cc(OC)cc(C2=Nn3c(nnc3-c3cccc(OC)c3)SC2)c1,.,.,.,.,8%,.
Cc1ccc(-n2cc(CN3CCC(CO)(Cc4cccc(C(F)(F)F)c4)CC3)cn2)cc1,?,-99*,?,11µM*,0%,?
Cc1ccccc1Cn1cc(/C=N/n2cnnc2)c2ccccc21,?,7,?,-7%,-4%,-24%
CCCCCn1c(CN2CCN(c3ccc(OC)cc3)CC2)nc2c1c(=O)[nH]c(=O)n2C,?,-4,-9%[46.1 µM],.,.,0%
O=C(Nc1ccc2c(c1)C(=O)OC2)c1ccccc1Cl,0%[46.1 µM],-91*,?,4%,-8%,24%
CCCc1cc(=O)oc2cc(OCC(=O)NCCc3c[nH]c4ccccc34)ccc12,.,?,.,4.5µM*,24%,?
COCCn1c(C)cc(C(=O)CSc2ccc(NC(C)=O)cc2)c1C,-9%,20,-12%,-6%,6%,13%
CCC[C@H]1[C@@H](NC(=O)Nc2ccc(C)cc2)CC[C@@]23CCCN2C(=O)CCC[C@@H]13,.,40,.,.,.,.
SMILES,LASV entry inh,HCMV inh,Marburg entry inh,HCV inh,Giardia FBPA inh,FMDV inh
Cc1ccc(S(=O)(=O)Nc2c(C)nn(C)c2C)cc1C,-2%[46.1 µM],-37,-24%,0.56µM*,.,?
CCOc1ccc(S(=O)(=O)Nc2cnc3ccccc3c2)cc1,?,-79*,-28%[46.1 µM],1.8µM*,0%,-9%
CC1(c2ccccc2)O[C@@H]2C[C@H]3[C@@H]4CCC5=CC(=O)C=C[C@]5(C)[C@@]4(F)[C@@H](O)C[C@]3(C)[C@]2(C(=O)CO)O1 (stereo partly drawn),?,-2,10µM*,-8%,-3%,?
COc1ccc(N2CCN(CCCNC(=O)c3nnc(Cc4ccccc4Cl)o3)CC2)cc1,-17%[46.1 µM],-28,?,.,.,0%
CCOC(=O)CCN1C(=O)[C@H]2[C@H]3[C@H](O)[C@H](O)C/C(=N\OCc4ccccc4)[C@@H]3CC[C@H]2C1=O,.,.,-7%[14.2 µM],.,.,.
COC(=O)c1[nH]c2cc(OC)c(OC)cc2c1/C=N/Nc1ccccc1,.,100,.,10µM*,-2%,6%
CC1=C(C(=O)OCc2ccc3c(c2)OCO3)C(c2cccc([N+](=O)[O-])c2)NC(=O)N1 (stereo not drawn),.,-81*,.,11µM*,1%,-23%
CC(C)C12CN3CC(C(C)C)(CN(C1)C3c1ccc([N+](=O)[O-])o1)C2=O (stereo not drawn),0%,-72*,-1%[46.1 µM],8%,-9%,13%
Cn1c(NCc2ccc3occc3c2)nc2cc(-c3ccc(F)cc3)sc2c1=O,.,?,.,.,.,-21%
O=C(Cn1c(SCC(=O)Nc2ccc(F)cc2)nc2ccccc21)NCc1ccc(Cl)cc1,?,-74*,.,.,.,-25%
COc1ccc(NC(=S)N(CCCN2CCCC2)Cc2cccn2Cc2ccc(Cl)cc2)cc1Cl,.,-79*,.,?,-16%,-24%
CN1CCN(C2Cc3ccccc3Sc3ccc(Cl)cc32)CC1 (stereo not drawn),10µM*,-11,16µM*,?,2%,?
C[C@H](N)C(=O)N[C@@H](C)C(=O)N[C@@H](Cc1ccccc1)C(=O)CCl,.,.,.,.,.,3%[97.4 µM]
CC(=O)c1c(C)oc2ccc(N(C(C)=O)S(=O)(=O)c3ccc(Br)cc3)cc12,-13%,?,?,?,.,?
COCCNc1nc2c(c(=O)n(C)c(=O)n2C)n1CCCc1ccccc1,.,36,.,.,.,-28%
CC(C)(CO)Nc1nc(N2CCCC2)nc(N2CCCC2)n1,0%,5,?,?,6%,-28%
O=C(O)CCN1C(=O)/C(=C/c2cn(-c3ccccc3)nc2-c2cccs2)SC1=S,-4%[46.1 µM],-61*,?,3%,1%,0%
C=CC[C@@H](Cc1ccc(F)cc1)C(=O)OC[C@H]1CCCN1C(=O)[C@@H](CC=C)CC(=O)N(CCO)Cc1ccccc1,.,0,.,?,.,?
O=C1/C(=C/c2ccc([N+](=O)[O-])cc2)Oc2cc(O)ccc21,?,-89*,?,-26%,-4%,21%
CC(C)(C)c1ccc(-n2ncc3c2CCCC3NC(=O)CCN2CCCO2)cc1 (stereo not drawn),.,?,.,13µM*,-5%,-24%
COc1ccc2oc(=O)cc(CN3CCN(C(=O)c4ccccc4)CC3)c2c1,-1%[46.1 µM],8,10%[46.1 µM],.,.,-27%
CC1=NN(c2ccccc2)C(=O)/C1=C\C=C1\N(C)c2ccccc2C1(C)C,4%,-6,8%,?,-11%,?
